A selection: hits, their analogues and other compounds. The true share with any hit is near 7.9%.
MCF10A rerep: A quantitative high throughput screen for small molecules that induce DNA re-replication in MCF 10a normal breast cells. MCF 10A DNA re-replication, Hoechst nuclear intensity, 48 h. Potency, µM (doses to about 46.1 µM), for inactives: at the top dose activity, positive = re-replication, hits mostly activators. actives 2.9% (n = 350,000). AID 624296, 2012; note: % of control where 0% means no effect; nearly all actives have a fitted effect of over 50% in size
KB-3-1 cytotox: qHTS assay for MDR1-selective chemotherapeutics: Primary screen using the parental adenocarcinoma cell KB-3-1 | KB-3-1 viability, CellTiter-Glo ATP luminescence, 72 h | Potency, µM (doses to about 46.1 µM), hits mostly cytotoxic | actives 1.4% (n = 400,000) | AID 1347075, 2019; note: % is set by controls: 0 for no effect and ±100 for the full control effect; nearly all actives have a fitted effect of over 60% in size
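Cytotoxicity in the drug-sensitive parental line KB-3-1 was scored as loss of CellTiter-Glo luminescence following 72 h incubation with compound. Values come from curve fitting of normalized concentration-response data.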
HT1080-NT tox: qHTS for induction of synthetic lethality in tumor cells producing 2HG: qHTS for the HT-1080-NT fibrosarcoma cell line; HT-1080-NT fibrosarcoma viability, CellTiter-Glo ATP luminescence, 48 h; Potency, µM (highest dose often 46.1 µM), without a hit: at the highest dose activity, negative = less viability, hits mostly cytotoxic; actives 1.6% (n = 360,000); AID 686970, 2013;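 note: NT is the 2HG producing partner of a matched IDH1 knockdown line; 0% = DMSO-treated cells and -100% = media-only wells without cells; nearly all actives have a fitted effect of over 55% in size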
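Luminescent CellTiter-Glo readout after 48 hours of compound exposure at 37 degrees C defined viability of HT-1080-NT cells. Activity was normalized to DMSO wells and cell-free media wells; concentration-response curves were fitted and assigned curve classes.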
HT1080 IDH1KD tx: qHTS for induction of synthetic lethality in tumor cells producing 2HG: qHTS for the HT-1080-IDH1KD cell line; HT-1080 IDH1 knockdown viability, ATP luminescence, 48 h; Potency, µM (highest dose often 46.1 µM), for inactives: at the highest dose activity, negative = toxicity, actives largely listed as cytotoxic; actives 2% (n = 360,000);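 note: 0% = DMSO wells and -100% = cell-free medium wells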
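Viability of IDH1-knockdown HT-1080 fibrosarcoma cells was assessed by CellTiter-Glo after 48 h at 37 °C with titrated compound; concentration-effect curves were classified by fit quality and response size.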
KB-V1 MDR tox: qHTS assay for MDR1-selective chemotherapeutics: Primary screen using the drug-selected MDR subline cells KB-V1 | Potency, µM (top dose mostly 46.1 µM), usual class: cytotoxic | KB-V1 MDR cells viability, CellTiter-Glo, 72 h | actives 3.4% (n = 400,000); note: % is set by controls: 0 for no effect and ±100 for the full control effect; nearly all actives have a fitted effect of over 60% in size
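Following 72 h at 37 degrees C with compound, KB-V1 cell viability was read by CellTiter-Glo luminescence, medium being phenol-red-free DMEM plus 10% FBS; concentration-response parameters came from normalized, curve-fitted qHTS data.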
SW480 rereplic: A quantitative high throughput screen for small molecules that induce DNA re-replication in SW480 colon adenocarcinoma cells; SW480 DNA re-replication, Hoechst DNA content imaging, 48 h; Potency, µM (doses to about 46.1 µM), inactives show at the top dose re-replication activation, hits mostly activators; actives 1.8% (n = 340,000); note: % of control where 0% means no effect; nearly all actives have a fitted effect of over 55% in size
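Hoechst fluorescence of nuclei (405 nm excitation, 500-530 nm emission) measured by plate-scanning imager after 48 hr compound exposure at 37 C; re-replication scored as increased number of nuclei with elevated intensity.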
* marks the source's active call; other numbers are inactive results; i = inactive; ? = inconclusive; nt = no result given; ! = not confirmed by another sample; [ ] = dose if it differs, or a comment. Calls come from the whole dose curve; as a rule, active = well fitted curve in the direction sought with a large enough effect; inconclusive = small, poorly fitted or top-dose-only effect, or another doubt; inactive = no such curve, though single readings can be large; an effect the other way counts as inactive or inconclusive. Potency is the fitted concentration of half-maximal effect.

SMILES | MCF10A rerep | KB-3-1 cytotox | HT1080-NT tox | HT1080 IDH1KD tx | KB-V1 MDR tox | SW480 rereplic
COc1c(C)cc(Br)cc1C(=O)Nc1cccc(NC(=O)c2ccco2)c1 | ? | i | -1% | 9% | 3.3µM* | -2%
Cc1noc2ncnc(NCc3ccc(Cl)cc3)c12 | nt | i | nt | nt | i | nt
FC(F)(F)c1ccc2c(c1)[nH]c(=S)n2C1CC1 | -1% | i | -1% | -3% | ? | -13%
CCOC(=O)c1c(NC(=O)C(Sc2ccccc2)c2ccccc2)sc(C(=O)N(C)C)c1C (stereo not given) | ? | ? | -4% | ? | 2.9µM* | ?
COCC(=O)N/N=C\c1cccc(OC)c1OC/C=C/c1ccccc1 | 11% | ? | -25% | -30% | i | 16µM*
O=C(/C=C/c1cccc([N+](=O)[O-])c1)Nc1cccc(NC(=O)c2ccco2)c1 | 16µM* | ? | 0% | -2% | ? | 19%
COc1ccccc1N1C(=O)CC1(C#N)c1ccc(OCc2ccccc2)cc1 (stereo not given) | 15% | i | -1% | -16% | i | -1%
Cc1cccc2c1NC(=O)/C2=C\C(=O)c1cccs1 | ? | i | 18µM* | 16µM* | ? | ?
O=C(O)C(Cc1c[nH]c2ccccc12)NS(=O)(=O)c1ccccc1 (stereo not given) | -4% | i | 16% | 11% | i | 2%
CC(=O)Nc1ccc(N=c2cc([N+](=O)[O-])cc(Cl)n2O)cc1 | ? | ? | -2% | ? | ? | 23µM*
CC1CCC(O)C/C1=C\C=C1/CCCC2(C)C1CCC2C(C)/C=C/C(C)C(C)C (stereo not given) | 21µM* | nt | nt | nt | nt | ?
COc1ccc(-c2ncncc2-c2csc(C)n2)c(O)c1OC | -6% | i | 0% | 1% | i | -2%
O=C(O)c1ccc(-n2nc(C(F)(F)F)cc2-c2cccs2)cc1 | -6% | ? | 29% | 0% | i | 2%
O=c1[nH]c(CN2CCN(c3ccccc3)CC2)nc2scc(-c3ccccc3)c12 | 5.2µM* | ? | -5% | -1% | 9.2µM* | ?
CCC(C)Sc1cc(C(F)(F)F)c(C(=O)Nc2ccc(Cl)cc2)cn1 (stereo not given) | ? | i | ? | 23µM* | ? | 16%
CCOc1ccc(N/C=C/C(=O)c2ccccc2)c([N+](=O)[O-])c1 | 7% | 16µM* | ? | ? | ? | 0%
Nc1ccc2c(c1)nnn2-c1ccccc1 | -6% | i | 1% | 2% | i | 6%
CC1Nc2ncnc(N3CCN(c4ccccc4)CC3)c2N(Cc2ccc(Br)cc2)C1=O (stereo not given) | 16µM* | ? | -27% | ? | ? | 6%
Cc1ccc2c(c1)=N/C(=N\c1[nH]c(O)c3ccccc13)N=2 | nt | ? | 23µM* | ? | ? | nt
CC(NC(=O)OCc1ccccc1)C(=O)Oc1cc2oc(=O)cc(-c3ccccc3)c2cc1Cl (stereo not given) | 18µM* | i | 0% | -6% | i | ?
O=C(O)C1CCC(c2ccc(-c3ccccc3)cc2)CC1 (stereo not given) | 0% | i | 0% | -2% | ? | -2%
Cc1ncc(C(=O)O)c(C(=O)O)c1N | ? | i | 1% | 0% | i | -1%
O=C(c1ccc(-c2ccccc2)cc1)N1CCN(c2ccc3c(c2)C2CC3CCN2C(=O)OCc2ccccc2)CC1 (stereo not given) | nt | i | 2% | -6% | i | nt
CCCC(=O)Nc1ccc(C(=O)COC(=O)c2c(C)noc2C)cc1 | 20% | i | -5% | -7% | i | ?
CC(C)c1nc(SCc2ccccn2)c2c(=O)n(C)c(=O)n(C)c2n1 | 7% | i | 1% | 0% | i | -2%
SMILES | MCF10A rerep | KB-3-1 cytotox | HT1080-NT tox | HT1080 IDH1KD tx | KB-V1 MDR tox | SW480 rereplic
Nc1c2c(nc3ccccc13)CCC2 | ? | i | -2% | -2% | i | 3%
CC(C)c1ccc(S(=O)(=O)Nc2cc3c(cc2NCc2ccccc2)n(C)c(=O)n3C)cc1 | nt | 23µM* | nt | nt | ? | nt
CC(=O)c1sc(NC(=O)C2(F)C(F)(F)C(F)(F)C(F)(F)C(F)(F)C2(F)F)nc1C | 9.2µM* | ? | 7.1µM* | 7.1µM* | 7.3µM* | 0%
CCN(CC)C(=O)[C@H]1C[C@H](CC(=O)NC/C=C(\C)CCC=C(C)C)C(=O)N2CCc3c([nH]c4cc(-c5ccco5)ccc34)[C@]12C | 21µM* | ? | ? | ? | ? | 17%[9.22 µM]
Cn1c(CC(=O)Nc2ccccc2F)nnc1SCC(=O)Nc1nccs1 | 11% | i | 0% | 10% | i | -7%
Cc1ccccc1NC(=O)c1sc2nc3c(c(-c4ccco4)c2c1N)CCCC3 | ? | i | -14% | -3% | i | 16µM*
CCCC(=O)Nc1ccc(-c2cn3cccnc3n2)cc1 | 18% | i | 18% | 15% | i | -7%
O=c1c2cc3c(cc2[nH]c(=S)n1C1CCN(Cc2ccccc2)CC1)OCO3 | -1% | i | -6% | 9% | i | ?
COc1cc(OC)cc(C(=O)Oc2c(CN3CCOCC3)cc(Cl)c3cccnc23)c1 | -3% | i | ? | -26% | ? | ?
CC(=O)Nc1cccc(NC(=O)CSc2ccc(-c3ccco3)nn2)c1 | -33% | i | 9% | 7% | i | -10%
CCOC(=O)c1c(C)[nH]c(C(=O)COC(=O)c2ccncc2)c1C | 6% | ? | 2% | 1% | 7.3µM* | 0%
CC(=O)N1CCN(c2ccc(NCc3ccc(-c4cccc(Cl)c4)o3)cc2)CC1 | 21µM* | i | nt | nt | i | ?
Cc1cccc(C)c1NC(=O)N1CCC(c2nc3ccccc3o2)CC1 | 16% | i | 12% | -14% | 21µM* | 1%
CC(CNC(=O)CCS(=O)(=O)c1ccc2c(c1)oc(=O)n2C)c1ccccc1 (stereo not given) | 0% | i | 9% | 15% | i | 11%
CCOc1ccc(NS(=O)(=O)c2ccc3c(c2)oc(=O)n3C)cc1 | -3% | i | -1% | 6% | 15µM* | -5%

Compound activity: PubChem BioAssay, National Center for Advancing Translational Sciences (NCATS)
